Compounds without any hit were thinned out: in the full panel of roughly 79,000, 15% have a hit. Rule as the data show it: active = growth inhibition above about 70%; inactive = the rest.
Experiments:
[1] = NCI Yeast Anticancer Drug Screen. Data for the rad50 strain (AID 155);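 also: 0% = growth of vehicle-only cultures of the same strain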; details: S. cerevisiae rad50 strain growth inhibition; at 50.0 µM; hits give high values
How it was run: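 Inhibition values express reduced yeast growth in compound-treated cultures relative to vehicle-treated controls.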

[2] = NCI Yeast Anticancer Drug Screen. Data for the mec2-1 strain (AID 157); details: S. cerevisiae mec2-1 strain, at 50.0 µM, hits give high values
How it was run: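 Mutant yeast (mec2-1) grown with compound; growth inhibition relative to vehicle control reported.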

[3] = NCI Yeast Anticancer Drug Screen. Data for the sgs1 mgt1 strain (AID 161);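 also: 0% = growth of cultures given vehicle only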; details: S. cerevisiae sgs1 mgt1 strain, at 50.0 µM, hits give high values
How it was run: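 Compounds are added to genetically altered yeast, and growth is compared with cultures given vehicle alone to give percent inhibition.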

[4] = NCI Yeast Anticancer Drug Screen. Data for the cln2 rad14 strain (AID 165);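 also: 0% = growth equal to vehicle treated cultures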; details: S. cerevisiae cln2 rad14 strain, at 50.0 µM, hits give high values
How it was run: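 Readout is yeast growth inhibition versus vehicle-treated controls, using a strain with cln2 and rad14 alterations exposed to compound.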

[5] = NCI Yeast Anticancer Drug Screen. Data for the bub3 strain (AID 167); details: S. cerevisiae bub3 mutant strain, at 50.0 µM, hits give high values
How it was run: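 Steps: expose the mutant yeast strain to compound; grow alongside vehicle-treated cultures; measure growth; express inhibition against the vehicle cultures.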

[6] = NCI Yeast Anticancer Drug Screen. Data for the mlh1 rad18 strain (AID 175); details: S. cerevisiae mlh1 rad18 strain growth inhibition; at 50.0 µM; hits give high values
How it was run: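 Genetically defined yeast (DNA repair-deficient) exposed to compounds; growth inhibition determined relative to vehicle.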

Measured: growth inhibition

O=C1C=C(NCCCCC2CCCCC2)c2ccccc2C1=O
inactive: [1] 11.8% | [2] -3.25% | [3] 0.15% | [4] 11.2% | [5] -9.3% | [6] -4.6%

CCOC(=O)c1c(-c2ccccc2)nn(CC(N)=O)c1CO
inactive: [1] -15.9% | [2] -5.15% | [3] 10.4% | [4] 23.1% | [5] 18.2% | [6] -10.7%

CC(O)C1CCCCC1O (stereo unspecified)
inactive: [1] 5.15% | [2] -28.3% | [3] -2.85% | [4] -8.65% | [5] -9.6% | [6] -11.3%

O=C1CSC(c2cccc(O)c2O)N1c1nncs1 (stereo unspecified)
inactive: [1] 1.35% | [2] 0.25% | [3] 1.85% | [4] -6.9% | [5] 5.9% | [6] -5.35%

C[Si](C)(C)CN=P(c1ccccc1)(c1ccccc1)c1ccccc1
inactive: [1] -29.6% | [2] -12.4% | [3] -19.2% | [4] 17.4% | [5] 3.7% | [6] -4.8%

S=c1nn[nH]n1C1CCCCC1
inactive: [1] 8.05% | [2] -14.3% | [3] -1.8% | [4] 4.1% | [5] 0.85% | [6] 9.95%

CCOc1c2c(nn(C)c1=O)Oc1ccccc1N2CCCN1CCOCC1
inactive: [1] -27.6% | [2] -0.25% | [3] -18.1% | [4] 2.3% | [5] 3.95% | [6] -4.6%

O=c1[nH]c2cccccc-2c1-c1nc2ccccc2[nH]1
inactive: [1] 40.6% | [2] 15.2% | [3] 33.6% | [4] 19.5% | [5] 16.7% | [6] 8.95%

CC[P+](C)(C)c1ccccc1
inactive: [1] 30.9% | [2] -0.8% | [3] 2.1% | [4] 7.55% | [5] 11.7% | [6] 2.75%

CC1CNC(=S)O1 (stereo unspecified)
inactive: [1] -18.2% | [2] -15.5% | [3] 5.05% | [4] -7.05% | [5] -32.1% | [6] -16.7%

CCOC(=O)C1=C(C)NC(C)=C(C(=O)OCC)C1
inactive: [1] 14.9% | [2] -5.8% | [3] -1.5% | [4] -41.1% | [5] 31.1% | [6] 13.5%

CCCCCCCCCCCCCCCCCCNC(=O)N(C)Cc1ccccc1
inactive: [1] 17.5% | [2] 1.65% | [3] -0.65% | [4] -4.75% | [5] -1% | [6] -8.05%

CC(=O)[C@H]1C[C@@H](CC(=O)O)C1(C)C
inactive: [1] -0.55% | [2] -11.8% | [3] -10.6% | [4] -6% | [5] -3.25% | [6] -3.15%

CCCCCCCCCc1ccc(COCCCC)cc1
inactive: [1] 21.9% | [2] 55.1% | [3] 56.1% | [4] 50.1% | [5] 49.5% | [6] 48.8%

Clc1cccc2[nH]ccc12
inactive: [1] -6.1% | [2] -3.1% | [3] -23.9% | [4] -10.2% | [5] -11.3% | [6] -3.9%

COc1ccc(C(=Cc2cc(OC(C)=O)c3ccccc3c2OC(C)=O)c2ccc(OC)cc2)cc1
inactive: [1] 13.1% | [2] -8.8% | [3] -8% | [4] -15.9% | [5] 3.7% | [6] -0.5%

C=C1CN=C(Nc2ccc(Cl)cc2)S1
inactive: [1] -11.1% | [2] 18.1% | [3] -14.8% | [4] 17.2% | [5] 11.5% | [6] -13.7%

C[N+](C)(Cc1cccc(Cl)c1)c1nnn[n-]1
inactive: [1] -9.75% | [2] -18.9% | [3] -7.05% | [4] -22.6% | [5] -7.4% | [6] -9.5%

CN1c2ccccc2S(=O)(=O)n2c(COc3ccc(Cl)cc3)nnc21
inactive: [1] -3.4% | [2] 4.15% | [3] 2.5% | [4] 12% | [5] 3.05% | [6] 2.6%

C(#CCN1CCOCC1)CCCN1CCOCC1
inactive: [1] 1.2% | [2] -38.7% | [3] -2.45% | [4] -17.4% | [5] -15.2% | [6] 10.2%

CC(=O)Oc1c2oc3cc(O)c(O)cc3c2c(OC(C)=O)c2oc3cc(O)c(O)cc3c12
inactive: [1] -0.4% | [2] 0.05% | [3] -1.15% | [4] -5.45% | [5] -0.8% | [6] -29.1%

CCOc1ccc(C(=O)OC(C)C)cc1
inactive: [1] 26.5% | [2] 4.15% | [3] 1.9% | [4] 2.7% | [5] -2.45% | [6] 6.15%

Cc1c(C)c(C)c(CC2(C)CSC2)c(CC2(C)CSC2)c1C
inactive: [1] -1.65% | [2] -20.2% | [3] -12.6% | [4] 14.6% | [5] -41.8% | [6] 10.9%

Nc1nc2c(nc(Br)n2C2OC(CO)C(O)C2O)c(=O)[nH]1 (stereo unspecified)
inactive: [1] -2.05% | [2] -1.6% | [3] 0.95% | [4] -8.4% | [5] 1.8% | [6] -9.65%

COc1ccc(/C=N/NC(N)=S)cc1
inactive: [1] 24.1% | [2] 14.6% | [3] 28.6% | [4] -13% | [5] 12.8% | [6] 46.6%

COc1ccc(-c2cn3c([nH]c(=O)c4cc(Br)ccc43)c2C#N)cc1
inactive: [1] 5.55% | [2] -5.3% | [3] -3.7% | [4] -5.25% | [5] 2.2% | [6] 16.1%

Cc1cc(OCc2ccc3ccccc3c2)ccc1Nc1cc(=O)[nH]c(=O)[nH]1
inactive: [1] 3.65% | [2] 33.6% | [3] 18.6% | [4] -4.55% | [5] 33.6% | [6] 24.4%

CC(O)CC(=O)c1ccc(O)cc1 (stereo unspecified)
inactive: [1] -42% | [2] -41% | [3] -30.2% | [4] 1.7% | [5] -49.5% | [6] -41.3%

CSc1nc(=S)c2[nH]c(=S)[nH]c2[nH]1
inactive: [1] -1.2% | [2] 11.4% | [3] -6.5% | [4] -35.9% | [5] 21.5% | [6] 4.05%

O=C(O)C1CCCCN1/N=C/c1cccc([N+](=O)[O-])c1 (stereo unspecified)
inactive: [1] 36% | [2] 11.9% | [3] 22% | [4] 1.3% | [5] 26.9% | [6] 11.9%

Nc1ccc(C(=O)N/C(=C\c2cccc([N+](=O)[O-])c2)c2nc3ccc(Cl)cc3[nH]2)cc1
inactive: [1] -10.1% | [2] -21.4% | [3] -25.3% | [4] -17.9% | [5] 1% | [6] -15.9%

COc1ccc(C(=O)c2cc(S(=O)(=O)O)c(OC)cc2O)c(O)c1
inactive: [1] -32.8% | [2] -35.4% | [3] -31.2% | [4] -1.6% | [5] -13.4% | [6] -21.9%

CCN(CC)P(=O)(c1ccc2c(c1)OCCOCCOCCOCCO2)N(CC)CC
inactive: [1] 28.9% | [2] 22.9% | [3] 21.7% | [4] 23.3% | [5] 33.6% | [6] 37%

COC(=O)/C(=N/NC(C)(C)C)C(C(=O)OC)C(=O)C(=O)Nc1nc2ccc([N+](=O)[O-])cc2s1 (stereo unspecified)
inactive: [1] 33.1% | [2] 8.15% | [3] -22.9% | [4] -10.4% | [5] 0.1% | [6] 27.4%

O=C(O)CCCc1ccc2c(c1)-c1ccccc1S2=O (stereo unspecified)
inactive: [1] 0.65% | [2] 3.8% | [3] 1.25% | [4] -3.6% | [5] -4% | [6] 13.1%

CC(C)(C)c1cc(CN2CCOCC2)cc(C(C)(C)C)c1O
inactive: [1] 8% | [2] 5% | [3] 0.7% | [4] 0.15% | [5] -3.15% | [6] 14.3%

CCOC(=O)C(C)Oc1ccc(Cl)cc1 (stereo unspecified)
inactive: [1] -7.85% | [2] -14.9% | [3] -13.1% | [4] -44.1% | [5] -6.3% | [6] 1.8%

O=C(OC(=O)c1ccc(Cl)cc1)c1ccc(Cl)cc1
inactive: [1] -4.65% | [2] 25.9% | [3] 5.45% | [4] -8.15% | [5] -9.2% | [6] -7.35%

CCOC(C)=N
inactive: [1] 3.1% | [2] -29.4% | [3] 7.3% | [4] -6.85% | [5] -9.7% | [6] 3.35%

O=C(O)c1ccc(NC(=S)Nc2ccc(C(=O)O)cc2)cc1
inactive: [1] -13.5% | [2] -0.15% | [3] 19.9% | [4] -7.4% | [5] -6.15% | [6] -22.9%

CCOC(=O)CC1CC(C)(C(=O)OCC)C(=O)CC1=O (stereo unspecified)
inactive: [1] -21.1% | [2] -4.9% | [3] -11% | [4] 8.35% | [5] 7.5% | [6] 0%

Source: PubChem BioAssay (NCI)
